Active and inactive are the calls of the source. How the calls were made is not given here.

The target in the assay is Pantothenate synthetase (Mycobacterium tuberculosis (strain ATCC 25618 / H37Rv)) (UniProt P9WIL5). As to the kind of experiment: Recombinant Mtb pantothenate synthetase (PanC) inhibitors, coupled enzyme, confirmatory (AID 375).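 Further: 0% = full reaction with vehicle and 100% = no enzyme background.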 Conditions: coupled enzyme assay; at 10 µM, hits give high values.
Chain of Pantothenate synthetase (Mycobacterium tuberculosis (strain ATCC 25618 / H37Rv)) (P9WIL5 whole entry, looked up): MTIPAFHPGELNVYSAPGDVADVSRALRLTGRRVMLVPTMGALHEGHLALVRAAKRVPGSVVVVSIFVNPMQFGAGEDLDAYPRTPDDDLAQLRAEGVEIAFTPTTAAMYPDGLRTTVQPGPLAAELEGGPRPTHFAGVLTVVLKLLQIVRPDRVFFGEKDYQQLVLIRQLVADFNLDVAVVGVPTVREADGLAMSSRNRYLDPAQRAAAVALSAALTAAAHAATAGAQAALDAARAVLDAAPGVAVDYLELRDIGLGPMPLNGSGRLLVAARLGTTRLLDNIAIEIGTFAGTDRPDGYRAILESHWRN
In the case of `COC(=O)c1sccc1NC(=O)c1ccco1`, the inhibition was 1% (inactive).
On to `COc1ccc2c(=O)c3c(=O)n(Cc4ccco4)c(-c4cc(OC)c(OC)c(OC)c4)nc3oc2c1`, for which the inhibition was 5% (inactive).
Turning to `COc1ccc(OCc2cccc(C(=O)O)c2)cc1`, the inhibition is 0% (inactive).
Consider `CCC(C)c1ccc(NC(=O)c2cccnc2)cc1` (configuration not stated), for which the inhibition is 9% (inactive).
For `CCCCOc1ccc(CC(=O)NO)cc1` the value was 9% (inactive); for `Cc1cc2c(cc1C)C(=O)NC(C)(C)C2`, 0% (inactive); for `CC(=O)C1=C(O)C(=O)N(C2CCCCC2)C1c1ccccc1` (configuration not stated), 0% (inactive).
On to `COc1ccccc1CC1(C)NC(=O)N(CC(=O)Nc2cc(C)on2)C1=O` (configuration not stated), for which the inhibition is 1% (inactive).
On to `Cc1nc2sc(C(c3cccc(F)c3)N3CCOCC3)c(O)n2n1` (configuration not stated), for which the inhibition was 0% (inactive).
Regarding `CC(=O)NC(CCS(C)(=O)=O)C(=O)Nc1cc(C)on1` (configuration not stated), the inhibition is 0% (inactive).
`COC(=O)c1cccc(NC(=O)NC2CCCN2S(=O)(=O)c2ccc(Cl)cc2)c1` (configuration not stated): the inhibition is 16% (inactive).
Consider `O=C(O)C1CCCN1C(=O)Nc1ccc(F)cc1` (configuration not stated), for which the inhibition is 2% (inactive).
For `CCOC(=O)C1CCN(C(=O)C2(NC(=O)Nc3ccccc3Cl)CCCCC2)CC1` the value was 0% (inactive); for `CSc1nc(=NC(C)=O)ss1`, 0% (inactive); for `CCCCCc1c(O)c2ccccc2[nH]c1=O`, 0% (inactive).
For the compound `COc1ccc(N=C2C(=O)Nc3ccccc32)cc1`, the inhibition was 0% (inactive).
For `O=C(OCC#CCSc1nc2ccccc2o1)c1ccco1`, the inhibition was 0% (inactive).
Regarding `CCOc1ccccc1C(=O)NCCC(=O)O`, the inhibition was 2% (inactive).
For the compound `CN(C)c1ccc(CNC2CC(C)(C)NC(C)(C)C2)cc1`, the inhibition is 0% (inactive).
On to `O=C(c1c(Cl)nc2sccn12)N(C(=O)c1c(Cl)nc2sccn12)c1ccc(Cl)cn1`, for which the inhibition is 0% (inactive).
With `CN(C)C(CN1C(=O)C2CC=CCC2C1=O)c1cn(C)c2ccccc12` (configuration not stated), the inhibition was 0% (inactive).
With `CC(=O)Nc1cc(NC(C)=O)cc(C(=O)OCC(=O)N2CC(C)OC(C)C2)c1` (configuration not stated) the figure was 2% (inactive).

One may read the inhibition as the drop in the measured response relative to a control, in per cent.

The record behind these values is PubChem BioAssay.
